# Test results as given in PubChem BioAssay (EPA / NIEHS).
# The source made the active and inactive calls. Rule for the calls: active = hit-call score of the fitted dose curve at least 0.9, where 1 is the maximum; inactive = score below 0.9.
# Read-out: Transforming Growth Factor (TGFB1), TGFB1 (gene 7040)
# Test: LTEA_HepaRG_TGFB1: Life Technologies and Expression Analysis (LTEA) Assay for Transforming Growth Factor (TGFB1) Transporter using HepaRG (AID 2283533)
# Settings: mRNA level, 48 h; actives raise or lower the signal
# Description: LTEA_HepaRG is a cell based, multiplexed-readout assay that uses HepaRG, a human liver cell line, with measurements taken at 48 hours after chemical dosing on a 96-well plate.LTEA_HepaRG_TGFB1 is one of 102 assay component(s) measured in the LTEA HepaRG cell culture assay. It is a marker of Cell proliferation, survival, death.Data from the assay component LTEA_HepaRG_TGFB1 was analyzed into 1 endpoint. This assay endpoint, LTEA_HepaRG_TGFB1, was analyzed with bidirectional fitting relative to DMSO as the negative control and baseline of activity. Using a type of inducible reporter, measures of mRNA induction for gain or loss-of-signal activity can be used to understand regulation of transcription factor activity. To generalize the intended target to other relatable targets, this assay endpoint is annotated to the growth factor intended target family, where the subfamily is transforming growth factor beta.
# A total of 1060 chemcials from the ToxCast library were tested in eight-point concentration-response experiments. Cell culture and cytotoxicity assays were conducted at Thermo Fisher Scientific's Custom Services facility (Madison, WI). A single lot of human HepaRG cells (Thermo Fisher Scientific, Frederick, MD) was used for the cell culture experiments. 96-well format collagen type I coated plates of human HepaRG cells were prepared using established methods. Briefly, cryopreserved HepaRG cells were thawed, plated at a density of approximately 100,000 cells/well in HepaRG Thaw, Plate, and General Purpose media (HPRG770, Thermo Fisher Scientific), and incubated for 48 hours. 0.5% DMSO was selected as vehicle control to balance the requisite need of DMSO in HepaRG cultures to maintain differentiation (for example, baseline metabolism, proportions of hepatocytes vs. cholangiocytes), while enabling further hepatic receptor pathway activation (for example, PXR and CAR) in response to chemical exposure. 48 hours after plating, the culture medium was replaced with HepaRG Serum-Free Incudtion Media. Cells were exposed to each test chemical in duplicate and maintained in CO2 incubators for another 48 hours. Chemical plates were thawed to room temperature and 200x concentrations of treatment groups were prepared. 8-point conentration-reponse curves were made with the highest exposure at 100 uM, followed by half-log dilutions, all in 0.5% DMSO. Each test plate contained variouse controls, induction positive controls (1mM phenobarbital), cytotoxicity positive controls ([…] aflatoxin B1), vehicle controls (0.5% DMSO), and total lysis controls (0.5% DMSO). Cell morphology images were taken using an Essen IncuCyte FLR automated microscope, with six 96-well plates imaged in about 24 minutes. Images were captured and exported and JPEG files. Spent culture media was transfered to black-well plates for the LDH assay, and remaining media was sorted at -80 C for later use. Cells were treated with RLT buffer and frozen until shipped for gene expression analysis. Total RNA was isolated from the cell suspension in 75 uL of Buffer RLT (Qiagen, Germantown, MD 20874) by Quintiles/Expression Analysis (Durham, NC) using a custom isolation procedure. Total RNA from each plate well was transferred to a preamplification plate. Fluidigm's 96.96 Dynamic ArrayTM (Fluidigm, Amsterdam, the Netherlands) technology was used for gene expression analyses by quantitative reverse transcription polymerase chain reaction (qRT-PCR, performed by Quintiles/Expression Analysis, Durham, NC)89. Standard TaqManTM Assays (Applied Biosystems/ThermoFisher Scientific, Foster City, CA) were used to assess the expression of 93 genes selected based on their selectivity and sensitivity to important hepatic receptors known to be modulated by environmental chemicals; importance in human hepatocyte functionality; and hepatotoxicity. […]
SMILES,outcome,AC50
COC(=O)CCCCC(=O)OC,inactive,
N#C[C@@H]1CC(F)(F)CN1C(=O)CNC1CC2CCC(C1)N2c1ncccn1 (stereo not given in full),inactive,
CC(C)(C)CC(C)(C)c1ccc(O)c(-n2nc3ccccc3n2)c1,inactive,
C=C(C)C(=O)OCCC(F)(F)C(F)(F)C(F)(F)C(F)(F)C(F)(F)C(F)(F)F,inactive,
CCCCCCCCCCCCN1CCCC1=O,inactive,
CCCCCCCC(=O)O,inactive,
CN1CCN(c2ccccc2/C=C2\SCCN(c3ccc(Cl)c(Cl)c3)C2=O)CC1,,93.4 µM (active)
OCCC(F)(F)C(F)(F)C(F)(F)C(F)(F)C(F)(F)C(F)(F)C(F)(F)C(F)(F)F,inactive,
CC(C)(C)c1cc(C(C)(C)C)c(O)c(C(C)(C)C)c1,inactive,
NC(=O)N(O)[C@@H]1C=C[C@H](Oc2cccc(Oc3ccc(F)cc3)c2)C1,,72.4 µM (active)
C[C@@H]1C[C@H]2[C@@H]3CCC4=CC(=O)C=C[C@]4(C)[C@@]3(F)[C@@H](O)C[C@]2(C)[C@@]1(O)C(=O)COP(=O)(O)O,inactive,
C#C[C@]1(O)CC[C@H]2[C@@H]3CCC4=CC(=O)CC[C@@H]4[C@H]3CC[C@@]21C,inactive,
Cc1cc(C)c(O)c(C)c1,inactive,
CCCCC(CC)COC(=O)CCCCC(=O)OCc1ccccc1 (stereo not given),inactive,
COc1ccc([N+](=O)[O-])cc1N,inactive,
CC#C[C@]1(O)CC[C@H]2[C@@H]3CCC4=CC(=O)CCC4=C3[C@@H](c3ccc(N(C)C)cc3)C[C@@]21C,,3.49 µM (active)
CCCCCCCCCCCCc1ccccc1S(=O)(=O)O,inactive,
CN1CCC[C@H]1c1cccnc1,inactive,
CCCOC(=O)c1ccc(O)cc1,inactive,
c1ccc2c(c1)ccc1ccccc12,inactive,

SMILES,outcome,AC50
Oc1cc2ccccc2c2ccccc12,inactive,
CCc1nn(C2CCCCC2)c2cc(C3(C#N)CCC(C(=O)O)CC3)ccc12 (stereo not given),,33.2 µM (active)
ClC1=C(Cl)C(Cl)(Cl)C(Cl)=C1Cl,inactive,
CCC(=C(c1ccc(O)cc1)c1ccc(OCCN(C)C)cc1)c1ccccc1,,97.5 µM (active)
CC(=O)NC1(c2cccc(F)c2)CCN(CC[C@@]2(c3ccc(Cl)c(Cl)c3)CN(c3ccccc3)C(=O)CO2)CC1,inactive,
CCOC(=O)CC(O)(CC(=O)OCC)C(=O)OCC,inactive,
CC1=C(/C=C/C(C)=C/C=C/C(C)=C/C(=O)O)C(C)(C)CCC1,inactive,
CCCCC(CC)COC(=O)CCCCC(=O)OCC(CC)CCCC (stereo not given),inactive,
O=C(OCCOCCOC(=O)c1ccccc1)c1ccccc1,inactive,
CC(O)CO (stereo not given),inactive,
O=c1c(-c2ccc(O)cc2)coc2cc(O)ccc12,inactive,
CCN(CC)CCNc1ccc(CNC=O)c2sc3ccc(OC)cc3c(=O)c12,inactive,
OC1CCCCC1,inactive,
Nc1cccc2c(N)cccc12,inactive,
CCC(C)(C)C1CCC(O)CC1 (stereo not given),inactive,
CC(C)CCCCCCOC(=O)CCCCC(=O)OCCCCCCC(C)C,inactive,
CC[C@H](C)[C@@H](C(=O)O)n1sc2ccccc2c1=O,inactive,
OCCC(F)(F)C(F)(F)C(F)(F)C(F)(F)C(F)(F)C(F)(F)F,inactive,
O=C(O)Cc1cc(I)c(Oc2cc(I)c(O)c(I)c2)c(I)c1,,56.4 µM (active)
OC1CCC(C2CCCCC2)CC1 (stereo not given),inactive,
